{"source": "PubChem BioAssay AID485270", "about": "(The Scripps Research Institute Molecular Screening Center, 2010)", "note": "About 5,800 (1.8%) of roughly 330,000 compounds were called active. This excerpt belongs to a sample that is enriched for actives. A number with no mark means an inactive call. Cut-off read from the data, not from the text of the source: active = inhibition mostly above about 38% (no sharp cut-off); inactive = mostly below about 40%.", "data": [{"target": "Orexin/Hypocretin receptor type 1 (Homo sapiens) (UniProt O43613)", "sequence (O43613 whole entry, looked up)": "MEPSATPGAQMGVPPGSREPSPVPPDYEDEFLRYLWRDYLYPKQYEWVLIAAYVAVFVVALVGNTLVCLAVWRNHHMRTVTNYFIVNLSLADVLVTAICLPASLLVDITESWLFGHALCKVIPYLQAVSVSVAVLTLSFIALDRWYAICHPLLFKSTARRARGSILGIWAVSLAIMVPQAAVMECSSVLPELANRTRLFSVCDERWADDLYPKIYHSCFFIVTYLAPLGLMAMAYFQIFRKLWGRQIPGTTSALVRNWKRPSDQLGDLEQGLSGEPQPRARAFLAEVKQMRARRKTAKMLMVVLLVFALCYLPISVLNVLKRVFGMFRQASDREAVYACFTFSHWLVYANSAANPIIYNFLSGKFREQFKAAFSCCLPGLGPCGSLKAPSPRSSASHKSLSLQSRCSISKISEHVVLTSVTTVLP", "assay": "antagonists of human orexin 1 receptor (OX1R) (AID 485270);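 note: 0% = agonist challenge alone and 100% = reference antagonist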", "conditions": "OX1R-expressing cells, FRET antagonist read-out; at 6.6 µM; active compounds read high", "values": [{"smiles": "CN1CCN(Cc2ccc(OC(F)(F)F)cc2)CC1", "inhibition": "2.95%"}, {"smiles": "CCOCCc1c(O)[nH]c(=S)[nH]c1=O", "inhibition": "-2.14%"}, {"smiles": "COc1ccc2c(c1O)-c1cccc3c1[C@@H](C2)N(C)CC3", "inhibition": "21.8%"}, {"smiles": "O=C(Cc1ccccc1)N1CCN(C2CCCCCC2)CC1", "inhibition": "-3.88%"}, {"smiles": "O=c1[nH]c(CN2CC=C(c3ccccc3)CC2)nc2scc(-c3cccs3)c12", "inhibition": "7.54%"}, {"smiles": "O=C(CSC1c2ccccc2-c2ccccc21)N/N=C/c1ccccc1", "inhibition": "53.4%"}, {"smiles": "Cc1cccc2c(CCN)c[nH]c12", "inhibition": "13.2%"}, {"smiles": "O=C(N/N=C/c1c(O)n(C2CC2)c(=S)[nH]c1=O)c1ccccc1", "inhibition": "48.4% (active)"}, {"smiles": "COc1ccccc1N=Nc1c(O)[nH]c(=S)[nH]c1=O", "inhibition": "55.9% (active)"}, {"smiles": "O=C1N=c2ccccc2=C/C1=C\\c1c(O)[nH]c(=S)[nH]c1=O", "inhibition": "42.6%"}, {"smiles": "CC(=O)Nc1ccc(C(=O)C(Cc2ccccc2)N(C)C)cc1", "note": "(stereo not given)", "inhibition": "4.57%"}, {"smiles": "O=C(N/N=C/c1c(O)n(C2CC2)c(=S)[nH]c1=O)c1ccccc1Cl", "inhibition": "16.5%"}, {"smiles": "CN(c1ccccc1)c1ccc([N+](=O)[O-])c2nonc12", "inhibition": "73.5% (active)"}, {"smiles": "CN1CCN(c2cc(N3CCNCC3)ccc2[N+](=O)[O-])CC1", "inhibition": "61% (active)"}, {"smiles": "Cc1nc2ccc(N3CCN(C)CC3)cc2nc1C", "inhibition": "36.4%"}, {"smiles": "O=C(N/N=C/c1c(O)n(Cc2ccccc2)c(=O)[nH]c1=O)c1ccccc1", "inhibition": "20.1%"}, {"smiles": "CNC(=O)Nc1ccc(C(O)(C(=O)OC)C(F)(F)F)cc1", "note": "(stereo not given)", "inhibition": "1.75%"}, {"smiles": "COc1cccc(-c2nc3ccc(N4CCN(C)CC4)cc3[nH]2)c1", "inhibition": "20.4%"}, {"smiles": "CCN1CCN(c2ccc([N+](=O)[O-])cc2C#N)CC1", "inhibition": "30.8%"}, {"smiles": "CCN(CC)c1ccc([N+](=O)[O-])c2cccnc12", "inhibition": "28.8%"}]}]}
